U2OS ROS induce – raises reactive oxygen species in U2OS cancer cells. U2OS ROS induction, H2DCF-DA fluorescence. hit rate 2% among 46,000. ROS induction (% of piperlongumine), % at 10 µM; in the data active = ROS induction above about 79%, passing the limit was not always enough
Large screens that a line does not name were inactive. The sample as a whole holds a higher share of hits than the screen did.

Cc1ccc(-c2nc3c(cnn3-c3ccccc3)c(=O)n2-c2cccc(C)c2)cc1	U2OS ROS induce 187
C=CCNC(=O)c1cnn2c(C(F)(F)F)cc(-c3cccs3)nc12	none
C[C@@H]1CN([C@@H](C)CO)C(=O)CCCn2nncc2CO[C@H]1CN(C)S(=O)(=O)c1ccc(Oc2ccccc2)cc1	none
Cc1ccc(S(=O)(=O)Nc2cccc3c2O[C@H](CN(C)Cc2ccc(Oc4ccccc4)cc2)[C@@H](C)CN([C@@H](C)CO)C3=O)cc1	none
COc1ccc(Cn2c(SCc3cccc(C(F)(F)F)c3)nc3ccncc32)cc1	none
COc1ccc(S(=O)(=O)Nc2cccc3c2O[C@@H](CN(C)Cc2ccc(-c4ccccc4)cc2)[C@@H](C)CN([C@@H](C)CO)C3=O)cc1	none
NC(=O)CSc1nc2c(sc3ccccc32)c(=O)n1-c1ccccc1	none
COc1ccc(S(=O)(=O)Nc2cccc3c2O[C@@H](CN(C)Cc2ccc(Cl)c(Cl)c2)[C@@H](C)CN([C@H](C)CO)C3=O)cc1	none
O=S(=O)(NC(=NCCc1ccccn1)Nc1cccc(Cl)c1)c1ccccc1	none
C[C@@H]1CCCCO[C@@H](CN(C)C(=O)c2ccccc2)[C@@H](C)CN([C@H](C)CO)C(=O)c2cc(NC(=O)Nc3cccc4ccccc34)ccc2O1	none
O=c1c2sc(=S)n(Cc3ccco3)c2nc(SCc2ccccc2)n1-c1ccccc1	none
CCOC(=O)c1ccc2c(c1)sc1nc(-c3ccc(C)cc3C)cn12	none
CC1CCCCC1NC(=O)c1cnn2c(C(F)(F)F)cc(-c3ccccc3)nc12 (stereo unspecified)	U2OS ROS induce 134
COc1ccc(S(=O)(=O)Nc2cccc3c2O[C@H](CN(C)Cc2ccc(Oc4ccccc4)cc2)[C@@H](C)CN([C@@H](C)CO)C3=O)cc1	none
O=c1ccc2cc(S(=O)(=O)N3CCCCC3)ccc2[nH]1	none
COc1ccc(NC(=O)Nc2ccc3c(c2)C(=O)N([C@H](C)CO)C[C@H](C)[C@@H](CN(C)Cc2ccccc2)OCCCC[C@@H](C)O3)cc1	none
C[C@@H]1CN([C@@H](C)CO)C(=O)c2cccc(NC(=O)CCCCCC(=O)Nc3ccccc3N)c2O[C@H]1CN(C)Cc1ccc(Oc2ccccc2)cc1	U2OS ROS induce 133
Cn1cnnc1SCc1ccc(-c2csnn2)cc1	none
Cc1ccc2c(cnn2C(=O)CCCC(=O)NC2CCCC(C)C2C)c1 (stereo unspecified)	none
C=C1C(=O)O[C@@H]2[C@H]1[C@H](O)C[C@]1(C)[C@@H](O)CC=C(C)[C@@H]21	none
Cc1cccn2c(=O)c3cc(C(=O)N4CCN(C)CC4)c(=N)n(Cc4cccnc4)c3nc12	none
C[C@@H]1C[C@H]2OCC3=CCC[C@H]([C@]1(CC(O)c1ccoc1)C(=O)O)[C@]32CO (stereo partly specified)	none
O=C(CSc1ncccn1)Nc1ccc(Cl)cc1Cl	none
CCCn1c(SCCCc2ccccc2)nc2c1c(=O)[nH]c(=O)n2C	none
C[C@@H]1CN([C@H](C)CO)C(=O)c2cccc(NC(=O)CCCCCC(=O)Nc3ccccc3N)c2O[C@@H]1CN(C)CC1CC1	none
CC1CCCCN1S(=O)(=O)c1ccc(C(=O)Nc2cccc(-c3nc4ccccc4[nH]3)c2)cc1 (stereo unspecified)	U2OS ROS induce 203.9
C[C@H]1CN([C@@H](C)CO)C(=O)c2cccc(NS(=O)(=O)c3cccs3)c2O[C@H]1CN(C)Cc1ccccc1	none
C=CCn1c(SCC(=O)Nc2ccc(S(N)(=O)=O)cc2)nnc1-c1ccco1	none
O=C(NCCCN1CCCC1)c1cnn(-c2ccccc2)c1-n1cccc1	none
C[C@@H]1CN([C@H](C)CO)C(=O)Cc2cc(NS(=O)(=O)c3ccc(Cl)cc3)ccc2O[C@@H]1CN(C)Cc1ccc(C(F)(F)F)cc1	none
C=C1C(=O)O[C@H]2[C@H]1[C@@H](OC(=O)/C(C)=C/C)C(OC(C)=O)/C(C(=O)OC)=C\CC[C@@]1(C)O[C@H]21 (stereo partly specified)	none
O=c1ccnc(SCc2ccc(Cl)cc2)[nH]1	none
C[C@H](CO)N1C[C@H](C)[C@@H](CN(C)C(=O)Nc2ccc(N3CCCCC3)cc2)OCc2cnnn2CCCC1=O	none
CC1(C)CC(=O)C2=C(C1)N(Cc1ccc(F)cc1)C(=O)C2(NC(=O)c1cccnc1)C(F)(F)F (stereo unspecified)	none
O=C(CSCc1ccc(F)cc1)NC1CCCCC1	none
C[C@@H]1CCCCO[C@@H](CN(C)C(=O)Nc2cccc3ccccc23)[C@@H](C)CN([C@H](C)CO)C(=O)c2cc(NC(=O)Nc3cccc4ccccc34)ccc2O1	none
O=C(Nc1ccc(Br)cc1)c1ccc2nsnc2c1	none
O=C(CCCOc1ccccc1)NC1CCCCC1	none
O=C1OC(Oc2cccc3cccnc23)(c2ccccc2)c2ccccc21 (stereo unspecified)	none
C[C@H](CO)N1C[C@H](C)[C@H](CN(C)Cc2ccc(Oc3ccccc3)cc2)Oc2c(NS(=O)(=O)c3ccc(F)cc3)cccc2C1=O	none
C[C@@H]1CN([C@@H](C)CO)C(=O)CCCn2nncc2CO[C@H]1CN(C)S(=O)(=O)c1ccc(Oc2ccccc2)nc1	U2OS ROS induce 137.9
COc1ccc(S(=O)(=O)Nc2cccc3c2O[C@H](CN(C)Cc2ccc(Cl)c(Cl)c2)[C@@H](C)CN([C@H](C)CO)C3=O)cc1	none
CC1C2CC(C(S(=O)(=O)N3CCOCC3)C2=O)C1(C)C (stereo unspecified)	U2OS ROS induce 115.0
COc1ccc(-c2cc(C(=O)NC3CCCC3)c3ccccc3n2)cc1	none
COc1ccc(S(=O)(=O)Nc2cccc3c2O[C@H](CN(C)Cc2ccc(Oc4ccccc4)cc2)[C@H](C)CN([C@@H](C)CO)C3=O)cc1	U2OS ROS induce 110
C[C@@H]1CN([C@@H](C)CO)C(=O)Cc2cc(NC(=O)Cn3cnnn3)ccc2O[C@@H]1CN(C)Cc1ccncc1	none
CCc1nc(SCC(=O)C(C)(C)C)c(C#N)cc1C	none
O=c1oc2cc(O)ccc2cc1-c1nc2ccccc2s1	U2OS ROS induce 149
Cc1cc(C(=O)Nc2cccc3c2O[C@@H](CN(C)Cc2ccc(Oc4ccccc4)cc2)[C@@H](C)CN([C@H](C)CO)C3=O)n(C)n1	none
Cc1cccc(CN(C)C[C@@H]2OCc3cnnn3CCCC(=O)N([C@H](C)CO)C[C@H]2C)c1	none
Cc1cc(C(=O)Nc2cccc3c2O[C@H](CN(C)Cc2ccccc2)[C@@H](C)CN([C@@H](C)CO)C3=O)n(C)n1	none
CCc1nc(N2CCCCC2)c(C#N)c2c1CCCC2	none
C[C@H]1CN([C@@H](C)CO)C(=O)Cc2cc(NC(=O)Nc3ccc4c(c3)OCO4)ccc2O[C@H]1CN(C)C(=O)Nc1ccc2c(c1)OCO2	none
COc1ccc(S(=O)(=O)NC(C)C)cc1	none
C[C@H]1CN([C@@H](C)CO)C(=O)c2cccc(NC(=O)CCCCCC(=O)Nc3ccccc3N)c2O[C@@H]1CN(C)CC1CC1	U2OS ROS induce 124
N#CCCN1c2ccccc2Sc2ccc(Cl)cc21	none
COc1ccc(CN(C)C[C@@H]2OCCCC[C@@H](C)Oc3ccc(NC(=O)Nc4ccc(F)cc4)cc3C(=O)N([C@H](C)CO)C[C@@H]2C)cc1	U2OS ROS induce 119
COc1ccc(S(=O)(=O)Nc2cccc3c2O[C@H](CN(C)Cc2ccc(-c4ccccc4)cc2)[C@H](C)CN([C@H](C)CO)C3=O)cc1	U2OS ROS induce 96
C[C@@H]1CN([C@H](C)CO)C(=O)c2cc(NC(=O)CCCCCC(=O)Nc3ccccc3N)ccc2O[C@@H]1CN(C)Cc1ccc(Cl)c(Cl)c1	none
O=C(Nc1nc2nc(-c3ccccc3)cc(-c3ccccc3)n2n1)c1ccccc1	none
COC(=O)c1ccc(CSc2nc3ccncc3[nH]2)cc1	none
Cc1cc(C)c(C)c(C(=O)COC(=O)c2cc(=O)[nH]c3ccccc23)c1C	none
COc1ccc(CN(C)C[C@H]2OCCCC[C@@H](C)Oc3ccc(NS(=O)(=O)c4ccc(F)cc4)cc3C(=O)N([C@H](C)CO)C[C@@H]2C)cc1	none
CCc1ccccc1NC(=O)c1cc2c(=O)n3ccccc3nc2n1C	none
C[C@H]1CN([C@@H](C)CO)C(=O)c2cc(NC(=O)CCCCCC(=O)Nc3ccccc3N)ccc2O[C@H]1CN(C)Cc1ccc(Cl)c(Cl)c1	none
C[C@@H]1CN([C@H](C)CO)C(=O)c2cccc(NC(=O)CCCCCC(=O)Nc3ccccc3N)c2O[C@@H]1CN(C)Cc1ccccc1	none
C[C@@H]1CCCCO[C@@H](CN(C)C(=O)C2CCCCC2)[C@@H](C)CN([C@H](C)CO)C(=O)c2cc(NC(=O)Nc3cccc4ccccc34)ccc2O1	U2OS ROS induce 102
